PubChem BioAssay AID2013 (Sanford-Burnham Center for Chemical Genomics, 2009)
The whole screen tested about 290,000 compounds, of which about 370 (0.13%) were called active.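 Rule for the calls: active = spots per cell inhibited over 60%, with over 100 cells counted and total cytoplasm intensity under 500,000; inconclusive = wells with under 100 cells, flagged as likely toxic; inactive = the rest.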 The list comes from a sample in which actives are over-represented; it also holds similar structures and randomly drawn compounds. Results with a measured potency or affinity are listed apart.

These molecules were tested against G-protein coupled receptor 55 (Homo sapiens) (UniProt Q9Y2T6) (assay: inhibition of LPI-stimulated GPR55 beta-arrestin translocation – imaging, U2OS, beta-arrestin-GFP, LPI agonist, primary screen (AID 2013;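 note: U2OS cells stably carrying GPR55 and arrestin-GFP stimulated by 5 µM LPI near EC80; imaged beta-arrestin-GFP aggregate spots per cell after agonist stimulation; plate controls were LPI-stimulated DMSO wells for no effect and DMSO wells without LPI for full effect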)). Settings: LPI antagonism, at 10 µM, hits give high values.
Sequence of G-protein coupled receptor 55 (Homo sapiens) (Q9Y2T6 whole entry, looked up): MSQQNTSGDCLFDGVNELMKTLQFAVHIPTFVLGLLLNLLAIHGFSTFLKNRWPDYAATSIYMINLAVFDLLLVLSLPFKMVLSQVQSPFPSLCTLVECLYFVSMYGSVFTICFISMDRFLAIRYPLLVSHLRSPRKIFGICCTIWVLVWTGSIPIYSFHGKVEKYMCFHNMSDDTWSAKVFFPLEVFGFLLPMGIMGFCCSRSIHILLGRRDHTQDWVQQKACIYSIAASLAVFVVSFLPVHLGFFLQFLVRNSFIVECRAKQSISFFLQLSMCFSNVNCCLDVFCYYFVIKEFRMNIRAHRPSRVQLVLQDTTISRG

Structure (SMILES) | inhibition
O=C(CSc1n[nH]c(-c2cc(Cl)ccc2Cl)n1)NCCN1C(=O)CSC1=O | 2.2% (inactive)
COc1ccccc1C1C(C#N)=C(N)Oc2c1c(-c1ccccc1)nn2-c1ccccc1 (stereo not given) | 96.3% (active)
CC(C)CCN(Cc1ccco1)S(=O)(=O)c1ccc(-c2ccc(=O)[nH]n2)s1 | 12.8% (inactive)
COc1cc(S(=O)(=O)NC2CCCC2)c(OC)cc1Cl | -2.6% (inactive)
CCN(C(=O)CSc1nc(-c2ccccc2)c(-c2ccccc2)[nH]1)C1CCS(=O)(=O)C1 (stereo not given) | 15.5% (inactive)
O=C(COC(=O)C1CC2C=CC1C2)Nc1cccc(S(=O)(=O)N2CCOCC2)c1 (stereo not given) | -10.4% (inactive)
CCOC(=O)C1=C(O)C(=O)N(c2ccccc2)C1c1cccc([N+](=O)[O-])c1 (stereo not given) | -3.6% (inactive)
O=S(=O)(c1ccc(F)cc1)N1CCc2ccccc21 | 9.6% (inactive)
O=C(CCS(=O)(=O)c1cccc2nonc12)N1CCOCC1 | -5.5% (inactive)
OCCNc1ncnc2c1c(-c1ccccc1)c(-c1ccccc1)n2Cc1ccco1 | -0.4% (inactive)
CCN1CCN(C(c2cccc(OC)c2OC)c2nnnn2Cc2ccco2)CC1 (stereo not given) | -6.5% (inactive)
Cc1ccc(NC(=O)CN(C)C(=O)CCOc2cccc(C)c2)cc1 | 7.3% (inactive)
Cc1ccc(-c2c3c(=O)n(C)c(=O)n(C)c3cn2N2CCOCC2)cc1 | -4% (inactive)
COc1ccccc1C(c1nnnn1Cc1ccco1)N1CCN(c2cccc(C)c2C)CC1 (stereo not given) | 15.4% (inactive)
Cc1nn(C(C)(C)C)c(OC(=O)c2ccc(Br)o2)c1Sc1ccccc1 | -4.1% (inactive)
Cc1ccc(OC(=O)c2ccc(N3CCOCC3)c([N+](=O)[O-])c2)cc1 | 2.8% (inactive)
Cc1ccc(C(=O)NC2CC(C)(C)NC(C)(C)C2)cc1Cl | -5.9% (inactive)
COc1ccc2[nH]c(=O)c(COC(=O)c3ccco3)cc2c1 | -0.6% (inactive)
CNc1nc(NCc2ccccc2)c2ccccc2n1 | 5.4% (inactive)
Cc1ccc(NC2(C(F)(F)F)N=C(c3ccccc3)NC2=O)nc1 (stereo not given) | 87% (active)
CCCCn1c(N)c(N(CC(C)C)C(=O)C2CCN(C(=O)c3ccc(F)cc3)CC2)c(=O)[nH]c1=O | -8.6% (inactive)
CCC(Sc1nc(N)cc(=O)[nH]1)C(=O)NC(C(=O)OC)c1ccccc1 (stereo not given) | 3.4% (inactive)
O=C1C2C3C=CC(C3)C2C(=O)N1CCCCCCN1C(=O)C2C3C=CC(C3)C2C1=O (stereo not given) | 12% (inactive)
CCCCOc1ccccc1NC(=O)c1ccco1 | 13.2% (inactive)
CCCC(=O)N(C1CC(C)C(C#N)(C#N)C1(C#N)C#N)N(C)C (stereo not given) | 98.9% (active)
